Many of the other results were omitted from the sample, so hits are more common in it than they were.
HttQ103 aggreg – qHTS Multiplex Assay to Identify Dual Action Probes in a Cell Model of Huntington: Aggregate Formation (GFP) | Potency, µM (top dose mostly 46.1 µM), without a hit: at the highest dose activity change, negative = inhibition, hits mostly inhibitors | 220,000 compounds, 1.1% hits | PC12 HttQ103-GFP aggregates, Acumen cytometry, 40 h; note: % is set by controls: 0 for no effect and ±100 for the full control effect; nearly all actives have a fitted effect of over 60% in size
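Ecdysone-promoter PC12 model expressing HTT exon 1 Q103 fused to GFP, induced by tebufenozide at 100 nM final. Compounds titrated; aggregates sized 1–25 µm scored on a 488 nm laser cytometer.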
Epigenetic derep – Quantitative High-Throughput Screen for Regulators of Epigenetic Control. murine LDR cells, GFP reporter derepression, 30 h. Potency, µM (highest dose often 53.9 µM), without a hit: at the top dose GFP activation, actives largely listed as activators. 280,000 compounds, 0.2% hits; note: % of control where 0% means no effect; nearly all actives have a fitted effect of over 60% in size
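Derepression of a silenced CMV-GFP reporter in murine LDR cells is scored by enumerating GFP-positive cells with a laser-scanning microplate cytometer after 30 hours of treatment at 37 C.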
HTT ATP protect – qHTS Multiplex Assay to Identify Dual Action Probes in a Cell Model of Huntington: Cytoprotection (ATP). PC12 HTT-Q103 induced, cytoprotection, ATP luminescence, 40 h. Potency, µM (titrated, usually from 56.4 µM), for the others: cytoprotection (ATP increase), most hits filed as activators. 230,000 compounds, 0.14% hits; note: % of control where 0% means no effect; nearly all actives have a fitted effect of over 45% in size
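Cells were plated at 1500 per well in phenol red-free DMEM with 5% equine and 5% calf serum. Tebufenozide (100 nM final) and compounds were added, then ATPlite reagent, and luminescence was read.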
PINK1 modulator – A Quantitative High throughput Screen to Identify Chemical Modulators of PINK1 Expression; PINK1 immunofluorescence, high-content cytometry, 24 h; 410,000 compounds, 0.2% hits; AID 624263, 2012; Potency, µM (series often up to 76.6 µM), inactives show top-dose activation (PINK1 increase), most hits filed as activators; active = well fitted activation curve with a large enough effect; inconclusive = small, poorly fitted or top-dose-only effect; cell line not stated here; note: % of control where 0% means no effect; nearly all actives have a fitted effect of over 65% in size
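Readout is PINK1 immunofluorescence, quantified alongside mitochondrial, cell and nuclear markers by laser-scanning microplate cytometry. Cells from a stable line were exposed to compound titrations (5 concentrations) for 24 hours, with CCCP controls.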
Starred values were filed as active, the others as inactive; ? = inconclusive; . = no result given; [ ] = dose if it differs, or a comment. Unless noted, calls come from the whole dose curve; as a rule, active = well fitted curve in the direction sought with a large enough effect; inconclusive = small, poorly fitted or top-dose-only effect, or another doubt; inactive = no such curve, though single readings can be large; an effect the other way counts as inactive or inconclusive. Potency is the fitted concentration of half-maximal effect.

SMILES	HttQ103 aggreg	Epigenetic derep	HTT ATP protect	PINK1 modulator
Cc1ccc(N=Cc2cc3c(cc2O)OC(N)=C(C#N)C3c2ccccc2)cc1 (centres undefined)	10µM*	1%	-16%[1.9 µM]	-2%
COC(=O)c1ccccc1-c1c2ccc(=N)cc-2oc2cc(N)ccc12	.	.	.	40µM*
C[C@@H](c1ccccc1)N1C(=O)[C@@H]2[C@H]3C(=CC[C@H]2C1=O)C(=O)[C@H]1O[C@H]1[C@H]3O	.	1%[10.1 µM]	-4%[10 µM]	.
COc1ccc(CC(O)CO)cc1OCc1ccccc1 (centres undefined)	.	.	.	2%
O=C(O)C/C=C\CC(=O)O	.	.	-4%[10 µM]	.
Cc1ccc2[nH]c3c(N4CCCCCC4)ncnc3c2c1	8.9µM*	0%	9%[1.9 µM]	.
Cc1ccccc1NC(=S)NCc1ccccc1	?	1%	5.6µM*	-2%
O=C(c1cc(-c2ccc(F)cc2)on1)N1CCCCCC1	.	.	.	3%
Cc1ccc(NC(=S)NC2CCCC2)c(C)c1	.	.	.	0%
O=C(O)CSCC(=O)N1CCCN(c2nc3ccc(Cl)cc3s2)CC1	8%[9.22 µM]	1%	13%[10 µM]	2%
Cn1c(=O)c2nc(NCc3ccccc3)cnc2n(C)c1=O	1%[9.22 µM]	2%	-12%[10 µM]	2%
CSc1nsc(/C=C/Nc2ccc(C)c(C)c2)c1C#N	?	3.5µM*	-30%	3%
Oc1ccc(COCc2ccccc2)c2cccnc12	?	?	-94%	2%
COc1ccc(/C=C/C(=O)Nc2ccc(OC)cc2[N+](=O)[O-])cc1	-4%	?	-2%[10 µM]	45µM*
COc1ccc(C(=O)N/N=C/c2sc3ccccc3c2O)cc1	11µM*	-2%	-80%[10 µM]	-1%
S=C1Cc2ccccc2N1	-21%[9.22 µM]	0%	1.3µM*	0%
Cc1nn2c(NCc3ccccn3)cc(C(C)(C)C)nc2c1-c1ccccc1	-6%[9.22 µM]	-1%	-1%[10 µM]	18µM*
COCCn1c(SCCN2CCCCC2)nc2ccccc2c1=O	-4%	-1%	15%[10 µM]	-2%
COc1cc(/C=C/c2[nH]c(=O)[nH]c(=O)c2[N+](=O)[O-])ccc1OCCC(C)C	?	0%	13µM*	-1%
O=C(Nc1nc2ccc(S(=O)(=O)N3CCCCC3)cc2s1)c1ccncc1	3.5µM*	-8%	-10%[10 µM]	1%
COc1cccc(CC(=O)n2nc(N)c3cc4ccc(OC)cc4nc32)c1	-10%	3%	?	14%
O=c1c2c(nc3c(-c4cccc5ccccc45)c[nH]n13)CCC2	?	-1%	-12%	-2%
C[n+]1ccc(/C=C/c2c[nH]c3ccc(F)cc23)cc1	.	.	.	16µM*
CCc1cc(=S)n2c([nH]c3ccccc32)c1C#N	-7%	0%	20%	16µM*
CCN(C(=O)CSc1nc2cc(Cl)ccc2c(=O)n1Cc1ccco1)C1CCS(=O)(=O)C1 (centres undefined)	25%	1%	2.8µM*	0%
SMILES	HttQ103 aggreg	Epigenetic derep	HTT ATP protect	PINK1 modulator
CCN1/C(=C/c2cc[n+](CCCS(=O)(=O)[O-])c3ccccc23)Sc2ccccc21	-29%	13µM*	35%[10 µM]	0%
c1cc2c(cc1C1=NNC(=NC3CC3)SC1)OCCO2	?	28µM*	-185%	-2%
CCN1/C(=C/C=C/C=C/c2sc3ccccc3[n+]2CC)Sc2ccccc21	4µM*	-1%	-99%	?
O=C(NNC1=C(C(=O)C(F)(F)F)CCC1)c1cccc(O)c1	?	3%	11%[10 µM]	1%
CC(=O)N[C@@H](CCC(=O)O)C(=O)O	8%	.	2µM*	.
Cn1c(/C=C/c2ccccc2)nc2ccccc2c1=O	.	.	.	2%
CCC(C)Oc1ccc(/C=C/c2[nH]c(=O)[nH]c(=O)c2[N+](=O)[O-])cc1OC (centres undefined)	19%	0%	-9%	-1%
c1ccc2c(c1)OCC(c1csc3ncnc(N4CCOCC4)c13)O2 (centres undefined)	13µM*	-1%	-2%	.
Cn1c(=O)n(C)c2cc(NS(=O)(=O)c3ccc4c(c3)CCCC4)ccc21	2.8µM*	-1%	-12%[0.074 µM]	1%[38.3 µM]
CO/N=C/c1ccc(N2CCN(C(=O)c3cccc(C(F)(F)F)c3)CC2)c([N+](=O)[O-])c1	?	-1%	12%[10 µM]	15%[38.3 µM]
NNC(=O)c1cc(-c2cccs2)nc2ccccc12	-7%[9.22 µM]	0%	12%[10 µM]	6%
CCOC(=S)SCC(=O)Nc1nccs1	5.6µM*	?	-13%[10 µM]	11%
Nc1[nH]n2c(=O)cc(-c3ccccc3)nc2c1N=Nc1ccccc1	3.2µM*	0%	-79%	4%
C=CC[n+]1ccc2ccccc2c1C	-31%	0%	?	-1%
O=C(CCl)NCc1cc(-c2ccc(Cl)cc2)no1	35µM*	0%	-198%	-1%
Cc1ccc(-n2nnnc2SCn2nnc3ccccc3c2=O)c(C)c1	8.9µM*	0%	-69%	-1%[38.3 µM]
Cc1cc(C)c2nc(SCC(=O)N3CC(=O)Nc4ccccc43)c(C#N)cc2c1	-2%	10µM*	-82%[1.9 µM]	7%
COc1ccccc1NC(=S)N(Cc1ccc(C)cc1)Cc1cccnc1	11%	0%	-4%	2%
FC(F)(F)c1ccncc1-c1nnnn1-c1ccc(Cl)cc1	-4%[9.22 µM]	0%	14%[10 µM]	1%
O=C(C1CCN(S(=O)(=O)c2cccc3nsnc23)CC1)N1CCCCC1	.	.	.	0%
O=C(Cn1c2ncccc2c(=O)n1-c1ccccc1)Nc1cccc(C(F)(F)F)c1	.	-2%	.	7%
O=C(CCc1c[nH]c2ccccc12)N1CCN(S(=O)(=O)c2ccccc2)CC1	.	.	.	-2%
O=C(Nc1ccccc1F)C(=Cc1sc(N2CCOCC2)nc1-c1ccccc1)C(=O)Nc1ccccc1F	22%	14µM*	2%[10 µM]	3%
CCSc1nnnn1-c1ccccc1	20%	1%	5%[10 µM]	0%
CCOc1ccc(OCC)c(NC(=O)c2ccc(CNc3c(N4CCOCC4)c(=O)c3=O)cc2)c1	?	0%	3.2µM*	-2%
O=C(c1ccccc1)c1ccc2ccccc2c1	.	.	.	22%

Source: PubChem
